PubChem BioAssay AID1645855 (Buhrlage Lab, Dana-Farber Cancer Institute and Novartis …, 2021)
Screen size: about 47,000 compounds; about 3,100 (6.6%) were called active. No stated cut-off is given here; in the data, active means inhibition above about 30%; inactive means the rest. The list comes from a sample in which actives are over-represented; it also holds similar structures and randomly drawn compounds.

Biological target: Ubiquitin carboxyl-terminal hydrolase 17-like protein 5 (Homo sapiens) (UniProt A8MUK1)
Experiment: inhibitors of human USP17 deubiquitinase (AID 1645855)
Conditions: purified USP17, Ub-rhodamine cleavage fluorescence, 3 h; at 50 µM; hits give high values

Ubiquitin carboxyl-terminal hydrolase 17-like protein 5 (Homo sapiens), sequence (A8MUK1 whole entry, looked up): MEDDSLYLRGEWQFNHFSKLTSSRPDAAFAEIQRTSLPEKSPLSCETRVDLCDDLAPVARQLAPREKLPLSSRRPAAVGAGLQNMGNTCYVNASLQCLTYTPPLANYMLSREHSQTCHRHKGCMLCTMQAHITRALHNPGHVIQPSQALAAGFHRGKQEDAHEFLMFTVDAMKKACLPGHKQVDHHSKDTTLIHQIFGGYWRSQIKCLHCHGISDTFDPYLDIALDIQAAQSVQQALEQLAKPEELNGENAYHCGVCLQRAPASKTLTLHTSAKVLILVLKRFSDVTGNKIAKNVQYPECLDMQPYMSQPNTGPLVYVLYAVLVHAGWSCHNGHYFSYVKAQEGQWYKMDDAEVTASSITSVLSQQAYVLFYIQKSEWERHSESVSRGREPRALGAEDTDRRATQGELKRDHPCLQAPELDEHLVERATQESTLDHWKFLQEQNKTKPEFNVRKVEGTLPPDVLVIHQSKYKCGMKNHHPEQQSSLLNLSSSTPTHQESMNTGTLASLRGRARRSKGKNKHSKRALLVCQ

inhibition, active:
Cc1csc(C2(NC(=O)Cc3cc(C)on3)CCCC2)n1 31.4%, COc1cc(OC)cc(C(=O)Nc2cccc(CCc3nc4ccc(C)cc4[nH]3)c2)c1 30.4%, CC(C)NC(=O)CN1C(=O)CC(C)Sc2ccc(S(=O)(=O)N3CCCCC3)cc21 (stereo not given) 43.8%, Cc1ccc2occ(CC(=O)Nc3sc4c(c3C(=O)NCc3cccnc3)CCCC4)c2c1 33.6%, CC1CCC(NC(=O)Cn2c(=O)[nH]c3ccccc3c2=O)CC1 (stereo not given) 41.5%

inhibition, inactive:
Cc1nc(-c2cccc(S(=O)(=O)Nc3ccccc3C)c2)no1 -1.13%, CSCC[C@H](NC(=O)N1CCn2c1nc1ccccc12)C(=O)NCc1ccc2c(c1)OCO2 14.2%, Cc1cc(C)n(-c2ccc(C(=O)Nc3ccccc3C(C)C)nn2)n1 29.7%, O=C(NCc1ccccc1)c1noc2c1CCc1sccc1-2 4.73%, Cn1c(=O)n(CCCO)c(=O)c2c1nc1n2CCCN1c1ccccc1 9.32%, CC(C)[C@H](NC(=O)N1CCn2c1nc1ccccc12)C(=O)NCCc1ccccc1 -12.9%, Cc1c(Cl)c([N+](=O)[O-])nn1CCCC(=O)NC(C)c1ccccc1 (stereo not given) -29.5%, COc1ccc2ncc(S(=O)(=O)c3ccccc3)c(N3CCOCC3)c2c1 -6.05%, O=C(NCc1cccnc1)[C@@H]1CC[C@@H]2[C@@H](CCN2c2ncc(F)cn2)O1 -63.6%, Cc1cccc(NC(=O)Cn2c(C)ccc(NC(=O)Nc3cccc(C)c3)c2=O)c1 14%, CCN1CCC2(CC1)OC(=O)C(C)=C2C(=O)Nc1cc(C)ccc1C -4.59%, Cc1ccccc1-c1nc(-c2cn(CC(=O)Nc3ccccc3)cn2)no1 10%, C=C(NC(=O)/C(C)=C/C=C\CCCCCC(C)C)C(=O)N/C(=C/OC)C(=O)OC -61.8%, CCCOc1ccc(C2CN3C(=O)N(c4cccc(C(C)=O)c4)C(=O)[C@]3(C)c3[nH]c4ccccc4c32)cc1OCC (stereo not given in full) 2.94%, O=S(Cc1cc(Sc2ccccc2)nc(-c2ccccn2)n1)c1ccc(Cl)cc1 (stereo not given) -9.57%, Cc1ccc(S(=O)(=O)NC2=NC(c3ccccc3)c3cc(Cl)ccc3N2)cc1 (stereo not given) 10.4%, COc1ccc(-c2nc(C3CC(=O)N(c4ccccc4)C3)no2)cc1 (stereo not given) 7.38%, COc1ccc(NC(=O)c2cc(CN3CCOCC3)on2)cc1 -3.06%, O=C(c1cccnc1)N1CCC(c2cccc(Cc3ccccc3Cl)n2)CC1 -11.1%, CCN1[C@H]2CCN(C(=O)C3(C#N)CC3)CC[C@@H]2Oc2ccccc2S1(=O)=O -12.7%
